This is an account of results in PubChem BioAssay AID488930 (Broad Institute, 2010).

Results with a measured potency or affinity are listed apart. Inconclusive results are not listed. Activity calls are given as the source filed them.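 How the source made its calls: active means compounds whose fitted half-maximal concentration is at most ten times their top tested dose; inconclusive means flat curve with 30 to 70% inhibition, or poor fit; inactive means the rest.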

A short description of this experiment: C. albicans growth inhibition with fluconazole, dose response, antifungal resistance reversal project, CaCi-2 strain, Alamar Blue, dry powder, set 2 (AID 488930). The following applies: C. albicans CaCi-2 (fluconazole-resistant clinical isolate) + fluconazole, 48 h; series mostly up to 6 µM. A general note: Alamar Blue is a resazurin reagent that responds to reducing activity.
As for `O=C(O)Cn1nc(-c2ccccc2)c2ccccc21`, the outcome was inactive. Turning to `COc1ccc2c(N3CCN(C(=O)c4ccc(Cl)cc4)CC3)ccnc2c1`, the outcome was inactive. Take `CCCC(=O)N1CCN(c2ccnc3cc(Cl)ccc23)CC1`: the result was inactive. As for `O=C(c1ccc(Cl)cc1)N1CCN(c2ccnc3ccccc23)CC1`, the outcome was inactive. Turning to `Clc1ccc2c(N3CCNCC3)ccnc2c1`, the result was inactive. `O=C(c1ccc(Cl)cc1)N1CCNCC1`: the outcome was inactive. With `O=C(Nc1ccc(Cl)cc1)N1CCN(c2ccnc3cc(Cl)ccc23)CC1`, the outcome was inactive. Regarding `COCCC(=O)N1CCN(c2ccnc3cc(Cl)ccc23)CC1`, the result was inactive. For `Cc1cc(N2CCN(C(=O)c3ccc(Cl)cc3)CC2)c2ccc(F)cc2n1`, the outcome was inactive.

Consider `COc1ccnc(N2CCN(C(=O)c3ccc(Cl)cc3)CC2)c1`, for which the outcome was inactive. Turning to `O=C(c1ccc(Cl)cc1)N1CCN(c2ncnc3ccccc23)CC1`, the result was inactive. `COc1cccc2c(N3CCN(C(=O)c4ccc(Cl)cc4)CC3)cc(C)nc12`: the result was inactive.

For `O=C(c1ccc(Cl)cc1)N1CCN(c2cccnc2)CC1`, the outcome was inactive. Take `O=C(c1ccccc1Cl)N1CCN(c2ccnc3cc(Cl)ccc23)CC1`: the outcome was inactive.

With `O=C(c1ccc(Cl)cc1)N1CCN(c2ccncc2)CC1`, the result was inactive.

As to `N#Cc1ccc(N2CCN(C(=O)c3ccc(Cl)cc3)CC2)nc1`, the result was inactive. Consider `O=C(c1ccc(Cl)cc1)N1CCCN(c2ccnc3cc(Cl)ccc23)CC1`, for which the result was inactive.

Consider `O=C(c1ccc(Cl)cc1)N1CCN(c2ncnc3nc[nH]c23)CC1`, for which the result was inactive. For the molecule `Cc1cc(N2CCN(C(=O)c3ccc(Cl)cc3)CC2)c2ccccc2n1`, the outcome was inactive.
